Measurements from the OligoGym collection.

Target: ACSL3
Test: pooled miR-30 sensor sort-seq; sequence = guide strand
Details: shRNA
Note: reference of the scale not given here.

Sequence | sensor-assay potency score (higher = more potent)
TACAGAGCCACCTTTGTCCATT | -0.892
TAATTTTTGAAGACTGATCTGC | 0.522
TTGAATTTACAGGCTTTGCTTT | -0.455
TTTCACAGCAAACTAATGGTGC | -0.648
TTGTAGTCCCACACTTCGGAAA | -1.33
TTTTTCTTGTCTTGACTCGGAG | -0.445
TAATCTTTAAGCATCCATCGGG | 0.641
TTTGATTTCACAGCAAACTAAT | -0.867

Target: ACSM2A
Test: as above
Details: shRNA

Sequence | sensor-assay potency score (higher = more potent)
ATGATCTGTACATCATAACAGG | -1.32
TCATGGGACAGGAACTGCGAGG | -1.14
TTGTCTCGAAGCTTGGCTCGTT | 0.119

Target: ACSM2B
Test: as above
Details: shRNA

Sequence | sensor-assay potency score (higher = more potent)
ATAACCTGTACATCATAACAGG | -1.03
TAAACTGGAAATACCCATCTTC | 0.528
TATCTTTCTTGGGTACTTGTAT | -0.285
TTAATGTAGAGAGTGCGGCTGG | 0.202
TTTCATTGTCTTGGAAACCATG | -1.14
TTGATTTTCATTGTCTTGGAAA | -0.899
TTAATGATATCATCTGCCCGTC | -0.544
TTGGGTACTTGTATGGGGCTGT | 0.442
TTGGCTGCTGTCTTGTCGGGAT | -0.364
TTGTCTCGAAGTTTGGTTCGTT | 0.313
TGACTTCACATGCTGCTGCAGC | -0.423
TTGGTTCGTTGAATTTTCCCTG | 0.266
TTTCTCAGACACCAGTAGCTTA | -0.818
TCCTGCTGTAGCAACATCCGGT | -0.567
TAACCTGTACATCATAACAGGA | -0.501

Target: ACSM5
Test: as above
Details: shRNA

Sequence | sensor-assay potency score (higher = more potent)
TTGATCTCTGCTCCTGTGCCAT | -0.903
TTGATCACATCGTCGTTTCTTC | 0.51
ATAACTTTGGCATCAACTCGGG | -0.475
TGACTTCGCAATTTACTCCTTT | -0.271
TAACTTTGGCATCAACTCGGGG | -0.74
AGAATTGATCACATCGTCGTTT | -0.999
TCCACTTGATCTCTGCTCCTGT | -0.0695
TACAGCTCCACACCAGTCTGGT | -0.482
TTGAAGAATTGATCACATCGTC | 0.691
TTTGACATCTTTAGGGTCGAAG | -1.09
TTGAAGAAACAGAAGGGCCGAG | -0.0546
TACTCCTTTGGATCTTTCCAGA | -1.3
